Measured values published in PubChem BioAssay.
Calls of active or inactive are those of the source. Unless noted, how the calls were made is not given here.

What was measured:
[1] = anti-His antibody binders, primary screen, artefact control for SMM control protein annotation, biochemical, small-molecule microarray, 635 nm fluorescence (AID 1128); settings: anti-His Alexa647 antibody binding, higher = more signal;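 further: score merges feature fluorescence with signal-to-noise for each printed compound spot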
[2] = test system: Human papillomavirus type 1a E7 protein (residues 1-88); assay: HPV1a E7 small-molecule binders, primary screen, biochemical, small-molecule microarray, residues 1-88, 635 nm (AID 1129); settings: small-molecule microarray binding, fluorescence 635 nm; higher = more signal
[3] = molecular target: Focal adhesion kinase 1 (Homo sapiens) (UniProt Q05397); assay: small-molecule microarray binders of FAK, primary screen, biochemical, 635/667 nm fluorescence, BSA, DTT (AID 1130); settings: PTK2 binding, 635 nm fluorescence, higher = more signal;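 further: composite of spot emission at 667 nm and signal to noise over triplicate slides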
[4] = test system: Fibrinogen (Alexa647-labelled); assay: fibrinogen binders on compound microarrays, profiling panel, artefact control for SMM control-protein annotation, biochemical, small-molecule microarray, 635/667 nm fluorescence (AID 1131); settings: fibrinogen-A647 binding fluorescence, higher = more signal;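 further: z-score merges 667 nm fluorescence with per-spot signal-to-noise over triplicate slides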
[5] = molecular target: Follistatin (Homo sapiens) (UniProt P19883); assay: follistatin binders on small-molecule microarrays, primary screen, biochemical, small-molecule microarray, 635/667 nm fluorescence (AID 1132); settings: FST binding, 635 nm fluorescence, higher = more signal
[6] = molecular target: Fibroblast growth factor 2 (Homo sapiens) (UniProt P09038); assay: FGF2 binders on small-molecule microarrays, primary screen, biochemical, small-molecule microarray, 635/667 nm fluorescence (AID 1133); settings: small-molecule microarray binding, FGF2, fluorescence 635/667; higher = more signal
[7] = mitochondrial membrane potential change in A549 cells, profiling panel, cell-based, JC-1 fluorescence, basal, 24 h, 100 nL (AID 1138); settings: higher = more signal;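 further: A549 lung adenocarcinoma cells under basal conditions with no added stimulus; test concentration not given here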
Lefty1 = Lefty1 binders on small-molecule microarrays, primary screen, biochemical, small-molecule microarray, 635/667 nm fluorescence (AID 1139); settings: small-molecule microarray binding, fluorescence 635/667; higher = more signal
[8] = test system: wheat germ agglutinin (Triticum aestivum), Alexa647-labelled; assay: wheat germ agglutinin binders on compound microarrays, profiling panel, artefact control for SMM control-protein annotation, biochemical, small-molecule microarray, 635/667 nm fluorescence (AID 1140); settings: WGA-A647 binding, 635 nm fluorescence, higher = more signal;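 further: score merges 667 nm feature emission with signal to noise over triplicate slides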
[9] = molecular target: Luciferin 4-monooxygenase (Photinus pyralis) (UniProt P08659); assay: firefly luciferase enzyme inhibitors, primary screen, biochemical, luminescence, purified enzyme, 2006 set (AID 1141); settings: SteadyGlo luminescence, 30 min, higher = more signal, called active from +8 up or from −8 down;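 further: cell-free assay with purified firefly luciferase at 100 ng per well in PBS; test concentration not given here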
[10] = test system: Wnt5a (protein binding on small-molecule microarray); assay: Wnt5a binders on small-molecule microarray, primary screen, biophysical, 635/667 nm fluorescence (AID 1142); settings: 635 nm fluorescence, higher = more signal;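 further: fluorescence read at 667 nm with signal to noise per printed feature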
[11] = cell viability in Huh7 cells, primary screen, cytotoxicity control for HCV replication inhibitor project, CellTiter-Glo luminescence, basal, 48 h (AID 1143); settings: Huh7 HCV replicon, higher = more signal, called active from +8 up or from −8 down;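 further: Huh7 hepatoma cells carrying a hepatitis C replication reporter with no stimulus; test concentration not given here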
[12] = P. aeruginosa biofilm formation inhibitors, primary screen, PAO1 strain, BacTiter-Glo luminescence, LB-PBS (AID 1144); settings: 12 h, higher = more signal
[13] = CREB reporter modulators without forskolin, primary screen, cell-based, PC12, CRE-LacZ reporter, unstimulated (AID 1145); settings: no forskolin, luminescence, 4.5 h, higher = more signal, called active from +8 up or from −8 down
[14] = CREB reporter modulators under forskolin, primary screen, cell-based, PC12, CRE-LacZ reporter, forskolin-stimulated (AID 1146); settings: luminescence, 4.5 h, higher = more signal, called active from +8 up or from −8 down;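 further: PC12 cells with 6xCRE LacZ reporter stimulated by forskolin 10 µM; beta-galactosidase reporter signal reflecting CREB driven transcription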
[15] = molecular target: Streptavidin (Streptomyces avidinii) (UniProt P22629); assay: streptavidin binders on small-molecule microarray, primary screen, artefact control for SMM compound annotation, biophysical, 635/667 nm fluorescence (AID 1147); settings: streptavidin binding, higher = more signal;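 further: signal reflects streptavidin binding to arrayed compounds as a control protein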
[16] = small-molecule binders of probe aInhba, primary screen, biochemical, small-molecule microarray, 635/667 nm fluorescence (AID 1148); settings: higher = more signal;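 further: score merges 667nm spot fluorescence with signal-to-noise for antibody binding to printed compounds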
Torsin-1A (Homo sapiens) [17] = molecular target: Torsin-1A (Homo sapiens) (UniProt O14656); assay: torsin A binders from cell lysate, primary screen, small-molecule microarray, wild-type, 635/667 nm (AID 1149); settings: COS7 hTOR1A-WT lysate, 635 nm fluorescence, higher = more signal
Torsin-1A (Homo sapiens) [18] = molecular target: Torsin-1A (Homo sapiens) (UniProt O14656); assay: small-molecule binders of mutant TOR1A in lysate, primary screen, cell lysate, small-molecule microarray, COS7 lysate, 635/667 nm fluorescence (AID 1150); settings: COS7 hTOR1A mutant lysate, 635 nm fluorescence, higher = more signal;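 further: score pools 667 nm emission and signal to noise measuring lysate protein binding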
[19] = test system: Sonic hedgehog protein (Shh); assay: small-molecule binders of Shh protein, primary screen, biochemical, small-molecule microarray, 635/667 nm fluorescence (AID 1151); settings: small-molecule microarray binding, 635 nm fluorescence; higher = more signal;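 further: Shh protein binding to compounds spotted on small-molecule microarray slides; score combines spot fluorescence intensity with signal-to-noise across triplicate slides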

Luciferin 4-monooxygenase (Photinus pyralis), sequence (P08659 whole entry, looked up): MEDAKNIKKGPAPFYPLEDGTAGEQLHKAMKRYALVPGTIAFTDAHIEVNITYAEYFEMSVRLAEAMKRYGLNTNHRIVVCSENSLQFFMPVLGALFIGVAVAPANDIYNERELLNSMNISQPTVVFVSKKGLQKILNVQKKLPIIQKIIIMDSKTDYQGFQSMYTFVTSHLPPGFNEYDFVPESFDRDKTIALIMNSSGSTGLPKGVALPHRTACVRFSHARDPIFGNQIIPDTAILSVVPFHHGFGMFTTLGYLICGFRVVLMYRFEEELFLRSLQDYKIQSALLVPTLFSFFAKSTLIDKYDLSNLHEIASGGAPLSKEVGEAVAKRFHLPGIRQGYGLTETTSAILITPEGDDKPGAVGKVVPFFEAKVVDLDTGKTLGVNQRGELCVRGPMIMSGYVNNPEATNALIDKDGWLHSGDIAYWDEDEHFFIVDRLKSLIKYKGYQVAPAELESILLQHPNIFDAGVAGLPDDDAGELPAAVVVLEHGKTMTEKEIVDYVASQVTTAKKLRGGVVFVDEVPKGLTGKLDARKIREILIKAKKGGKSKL
Torsin-1A (Homo sapiens), sequence (O14656 whole entry, looked up): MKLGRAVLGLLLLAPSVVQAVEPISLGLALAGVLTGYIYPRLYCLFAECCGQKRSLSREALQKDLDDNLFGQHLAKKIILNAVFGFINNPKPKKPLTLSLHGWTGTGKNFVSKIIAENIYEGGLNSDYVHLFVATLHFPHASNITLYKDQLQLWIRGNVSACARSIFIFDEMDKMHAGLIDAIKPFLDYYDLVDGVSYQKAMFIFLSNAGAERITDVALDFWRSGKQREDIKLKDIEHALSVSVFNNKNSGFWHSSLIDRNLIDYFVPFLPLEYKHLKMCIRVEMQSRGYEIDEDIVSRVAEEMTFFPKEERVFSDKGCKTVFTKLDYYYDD
Fibroblast growth factor 2 (Homo sapiens), sequence (P09038 whole entry, looked up): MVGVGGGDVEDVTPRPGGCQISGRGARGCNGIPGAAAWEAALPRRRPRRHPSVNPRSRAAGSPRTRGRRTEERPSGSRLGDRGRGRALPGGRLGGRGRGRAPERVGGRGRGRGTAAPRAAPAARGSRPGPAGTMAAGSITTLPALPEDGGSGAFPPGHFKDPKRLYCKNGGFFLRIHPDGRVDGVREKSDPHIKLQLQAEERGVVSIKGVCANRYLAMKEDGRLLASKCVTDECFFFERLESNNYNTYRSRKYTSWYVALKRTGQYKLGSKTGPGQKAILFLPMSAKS
Follistatin (Homo sapiens), sequence (P19883 whole entry, looked up): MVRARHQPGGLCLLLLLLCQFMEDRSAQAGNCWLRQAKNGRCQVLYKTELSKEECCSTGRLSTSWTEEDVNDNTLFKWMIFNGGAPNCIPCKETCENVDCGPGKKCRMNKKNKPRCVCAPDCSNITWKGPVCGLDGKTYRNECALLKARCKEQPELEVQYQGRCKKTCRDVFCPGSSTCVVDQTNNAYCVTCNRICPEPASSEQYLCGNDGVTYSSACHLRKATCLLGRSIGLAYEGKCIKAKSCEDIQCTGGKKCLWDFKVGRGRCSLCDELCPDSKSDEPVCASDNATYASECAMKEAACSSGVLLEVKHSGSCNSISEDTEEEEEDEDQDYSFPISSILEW
Streptavidin (Streptomyces avidinii), sequence (P22629 whole entry, looked up): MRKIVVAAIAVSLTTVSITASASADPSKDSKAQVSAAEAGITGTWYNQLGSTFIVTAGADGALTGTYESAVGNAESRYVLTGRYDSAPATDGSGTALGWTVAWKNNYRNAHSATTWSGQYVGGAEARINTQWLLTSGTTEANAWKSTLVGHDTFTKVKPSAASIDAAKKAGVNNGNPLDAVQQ
Focal adhesion kinase 1 (Homo sapiens), sequence (Q05397 whole entry, looked up): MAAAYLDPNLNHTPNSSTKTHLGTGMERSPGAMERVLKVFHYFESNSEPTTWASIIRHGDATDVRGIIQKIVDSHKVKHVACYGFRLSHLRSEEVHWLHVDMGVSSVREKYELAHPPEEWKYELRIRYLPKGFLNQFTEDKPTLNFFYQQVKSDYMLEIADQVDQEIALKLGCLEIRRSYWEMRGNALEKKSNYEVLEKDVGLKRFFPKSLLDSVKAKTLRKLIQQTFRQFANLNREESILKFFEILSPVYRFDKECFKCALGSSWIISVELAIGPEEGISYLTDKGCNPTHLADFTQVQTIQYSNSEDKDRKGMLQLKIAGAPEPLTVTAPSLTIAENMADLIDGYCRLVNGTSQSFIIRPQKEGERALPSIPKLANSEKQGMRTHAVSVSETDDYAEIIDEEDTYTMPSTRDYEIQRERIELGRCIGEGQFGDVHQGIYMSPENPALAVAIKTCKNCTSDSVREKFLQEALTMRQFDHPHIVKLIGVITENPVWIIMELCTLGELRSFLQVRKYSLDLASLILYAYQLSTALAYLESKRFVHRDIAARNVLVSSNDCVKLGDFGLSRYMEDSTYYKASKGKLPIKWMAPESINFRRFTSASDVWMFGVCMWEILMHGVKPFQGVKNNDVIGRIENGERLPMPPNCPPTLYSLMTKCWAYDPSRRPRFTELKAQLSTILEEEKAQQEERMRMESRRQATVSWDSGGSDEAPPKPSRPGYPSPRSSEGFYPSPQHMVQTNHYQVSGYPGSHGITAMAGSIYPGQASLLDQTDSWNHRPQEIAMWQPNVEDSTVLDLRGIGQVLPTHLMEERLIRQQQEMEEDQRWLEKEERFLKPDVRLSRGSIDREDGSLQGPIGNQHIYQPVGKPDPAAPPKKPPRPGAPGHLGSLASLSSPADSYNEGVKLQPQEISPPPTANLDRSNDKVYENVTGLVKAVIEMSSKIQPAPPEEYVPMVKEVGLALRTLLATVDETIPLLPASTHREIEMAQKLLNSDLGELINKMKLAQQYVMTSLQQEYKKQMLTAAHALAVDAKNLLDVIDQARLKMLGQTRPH

Structure (SMILES) | composite z-score [1] | composite z-score [2] | composite z-score [3] | composite z-score [4] | composite z-score [5] | composite z-score [6] | z-score [7] | composite z-score (Lefty1) | composite z-score [8] | z-score [9] | composite z-score [10] | z-score [11] | z-score [12] | z-score [13] | z-score [14] | composite z-score [15] | composite z-score [16] | composite z-score (Torsin-1A (Homo sapiens) [17]) | composite z-score (Torsin-1A (Homo sapiens) [18]) | composite z-score [19]
CC(C)CNC(=O)[C@@H]1c2ccccc2C(=O)N(Cc2ccccc2Cl)[C@H]1c1ccc(CO)cc1 | 1.48 | 0.844 | 0.401 | -1.73 | -0.158 | 0.223 | 0.572 | -0.785 | -0.215 | 0.686 (inactive) | -0.0721 | -0.121 (inactive) | -0.431 (inactive) | -0.179 (inactive) | -0.867 (inactive) | -0.222 | -0.204 | 0.0521 | 0.13 | 0.145
CCOC(=O)C[C@H]1[C@H](OC(=O)c2cc3ccccc3oc2=O)[C@@H](NC(=O)C2CCCCC2)c2cc(OCCCO)ccc2N1C(=O)Cc1ccc(OC)cc1 | 0.737 | 0.122 | -0.207 | 0.231 | 0.722 | 0.188 | 0.0812 | 0.646 | 0.507 | 0.696 (inactive) | 0.418 | -0.588 (inactive) | -0.273 (inactive) | 0.849 (inactive) | -0.0784 (inactive) | 0.214 | 0.243 | 0.144 | 0.384 | 1.15
CCOC(=O)C1=CC[C@@H](c2ccc(F)cc2)N(S(=O)(=O)c2ccc(C)cc2)[C@H]1c1ccc([N+](=O)[O-])cc1 | 0.353 | 1.19 | 0.866 | 0.954 | 0.283 | -0.218 | 1.83 | 0.242 | 0.742 | 2.28 (inactive) | 0.0382 | -2.52 (inactive) | -1.24 (inactive) | -1.73 (inactive) | 0.66 (inactive) | 0.812 | 0.0131 | -0.116 | 0.599 | -0.0316
O=C1O[C@H](c2ccccc2)[C@H](c2ccccc2)N2[C@H]1[C@@H](C(=O)NC[C@H](O)c1ccccc1)[C@]1(C(=O)Nc3ccc(C#CCCO)cc31)[C@H]2c1ccccc1OCCO | 1.6 | 1.18 | 0.746 | 0.812 | 1.1 | 0.419 | -0.223 | 1.39 | 0.593 | 0.597 (inactive) | -0.24 | -1.9 (inactive) | -0.491 (inactive) | -0.141 (inactive) | -0.27 (inactive) | -0.0243 | 0.0633 | 0.898 | 1.01 | 1.97
O=C1O[C@@H](c2ccccc2)[C@@H](c2ccccc2)N2[C@@H](c3ccc(O)cc3)[C@]3(C(=O)Nc4ccc(C#CC5=CCCCC5)cc43)[C@@H](C(=O)N3CCCCCCC3)[C@H]12 | 1.22 | 1.06 | 0.277 | 0.836 | 1.4 | 1.19 | 1.26 | 1.29 | 1.32 | -3.18 (inactive) | 0.0888 | -4.91 (inactive) | -0.815 (inactive) | 0.155 (inactive) | -0.782 (inactive) | 1.1 | 1.04 | 1.12 | 0.772 | 1.95
CN(C)CCCC[C@@H]1NC(=O)[C@H]2C[C@@H](C(=O)NCc3ccc(F)cc3)[C@@H](c3ccc(O)cc3)N2C1=O | 2.75 | 0.0526 | -0.193 | 0.563 | 1.41 | 1.93 | 0.742 | 1.64 | 0.419 | -1.23 (inactive) | 0.727 | 0.0491 (inactive) | 0.792 (inactive) | 0.0084 (inactive) | -0.19 (inactive) | -0.122 | 0.0676 | 1.12 | 0.587 | 2.15
CN(C)C(=O)[C@]1(Cc2ccccc2)N=C(c2ccc(OCCCO)cc2)O[C@@H]1c1ccccc1 | 2.94 | 1.25 | 0.593 | 1 | 0.973 | -0.263 | 0.473 | -0.222 | 1.2 | -0.701 (inactive) | 0.0831 | -3.35 (inactive) | 0.18 (inactive) | 1.24 (inactive) | 0.14 (inactive) | 0.589 | 0.0184 | 0.193 | 0.71 | -0.46
[N-]=[N+]=NCc1ccccc1C[C@]1(C(=O)N2CCCCC2)N=C(c2ccc(OCCCO)cc2)O[C@H]1c1ccccc1 | 0.582 | 1.1 | 0.425 | 0.714 | 0.351 | 0.182 | 1.17 | -0.599 | 0.762 | 0.09 (inactive) | 0.601 | -5.06 (inactive) | -0.307 (inactive) | -0.0017 (inactive) | -0.964 (inactive) | 0.483 | -0.0471 | 0.81 | 0.139 | -0.655
CCCCC(=C=CC[C@H](O)c1ccc(OCCO)cc1)C[C@H](O)c1ccccn1 | 1.67 | 1.13 | 0.26 | 0.963 | 1.27 | 1.54 | 1.27 | 0.885 | 0.266 | -2.27 (inactive) | 0.259 | -0.671 (inactive) | 0.229 (inactive) | 5.13 (inactive) | -0.533 (inactive) | -0.319 | 0.0398 | 0.215 | 1.58 | 1.17
CC(C)c1ccc(NN2C(C(O)C(C)C)C=CC3C(=O)N(c4ccccc4)C(=O)C32)cc1 (stereo not given) | 1.66 | 1.26 | 0.811 | 1.04 | 0.754 | 0.013 | -0.81 | 0.172 | 1.12 | -1.73 (inactive) | 0.705 | -0.135 (inactive) | -0.202 (inactive) | 0.0569 (inactive) | -0.241 (inactive) | 1.44 | 0.722 | -0.317 | 0.431 | -0.316
